According to the supplement of paper PMC10849652:
About 7,900 targets were measured; listed, in parts, are those with a hit and a random draw of the rest. About 0.6% of all pairs of compound and target were hits.

How the values were obtained:
Assay in all cases: log2 fold change, soluble protein after heating vs DMSO (PISA); higher = thermal stabilisation; K562 cells, 10 uM, 30 min; active = over 0.2 and 3.5 SD of the protein, either way, in both replicates (recomputed)
IRAK-1-4 Inhibitor I = compound: C1COCCN1CCN2C3=CC=CC=C3N=C2NC(=O)C4=CC(=CC=C4)[N+](=O)[O-] [IRAK-1-4 Inhibitor I]
In short: (§1)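 K562 cells at 2×10^6 cells/mL were treated with 10 μM compound for 30 min. Aliquots were heated for 3 min across 48°C-58°C, pooled, and extracted in PBS with 0.5% NP-40 at 4°C; soluble protein was the supernatant after 21,000xg for 90 min. Soluble protein was quantified by TMTpro 16plex LC-MS/MS with channel sums equalised, and reported as log2 fold change in thermal stability against DMSO controls, with values from duplicates.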

ibrutinib = compound: C=CC(=O)N1CCC[C@@H](n2nc(-c3ccc(Oc4ccccc4)cc3)c3c(N)ncnc32)C1 [ibrutinib]
In short: as §1

[1] = compound: CC(=O)c1cnc2ccc(-c3cc(Cl)c(O)c(Cl)c3)nc2c1N[C@H]1CC[C@H](CN(C)C)CC1
In short: as §1

ralimetinib = compound: CC(C)(C)Cn1c(N)nc2ccc(-c3[nH]c(C(C)(C)C)nc3-c3ccc(F)cc3)nc21 [ralimetinib]
In short: as §1

[2] = compound: CC(C)(O)CC(=O)NCCn1ccc2ncnc(Nc3ccc(Oc4cccc(C(F)(F)F)c4)c(Cl)c3)c21
In short: as §1

[3] = compound: CC(C)C1=C2N=C(C=C(N2N=C1)NCC3=CC=CC=C3)NCCCCCCN
In short: as §1

[4] = compound: CC(C)C[C@@H](C=O)NC(=O)[C@H](CC(C)C)NC(=O)[C@H](CC(C)C)NC(=O)OCc1ccccc1
In short: as §1

pinometostat = compound: CC(C)N(C[C@H]1O[C@@H](n2cnc3c(N)ncnc32)[C@H](O)[C@@H]1O)[C@H]1C[C@@H](CCc2nc3cc(C(C)(C)C)ccc3[nH]2)C1 [pinometostat]
In short: as §1

[5] = compound: CC1=C(C(CC(=O)N1)C2=CC=C(C=C2)C(F)(F)F)C(=O)NC3=C(C=C4C(=C3)C=NN4)F
In short: as §1

[6] = compound: CC1=C(C2=C(C=C1)C(=O)C3=CC=CC=C3N2CCCN)C
In short: as §1

[7] = compound: CC1=C(C=C(C=C1)NC(=O)C2=CC(=CC=C2)C(C)(C)C#N)NC3=CC4=C(C=C3)N=CN(C4=O)C
In short: as §1

[8] = compound: CC1=C(C=C(C=C1)NC(=O)C2=CC(=CC=C2)N(C)C)NC(=O)C3=CC=C(C=C3)O
In short: as §1

[9] = compound: CC1=CC=C(C=C1)SC2=C3C=C(SC3=CN=C2)C(=O)N
In short: as §1

[10] = compound: CC1=NC(=CC=C1)C2=C(N=C(N2)C(C)(C)C)C3=CC4=NC=CN=C4C=C3
In short: as §1

Nexturastat A = compound: CCCCN(Cc1ccc(C(=O)NO)cc1)C(=O)Nc1ccccc1 [Nexturastat A]
In short: as §1

vemurafenib = compound: CCCS(=O)(=O)Nc1ccc(F)c(C(=O)c2c[nH]c3ncc(-c4ccc(Cl)cc4)cc23)c1F [vemurafenib]
In short: as §1

[11] = compound: CCCS(=O)(=O)Nc1ccc(F)c(C(=O)c2c[nH]c3ncc(Cl)cc23)c1F
In short: as §1

[12] = compound: CCCc1cc(C)[nH]c(=O)c1CNC(=O)c1cc(-c2ccnc(N3CCN(C)CC3)c2)cc2c1cnn2C(C)C
In short: as §1

givinostat = compound: CCN(CC)Cc1ccc2cc(COC(=O)Nc3ccc(C(=O)NO)cc3)ccc2c1 [givinostat]
In short: as §1

barasertib = compound: CCN(CCCOc1ccc2c(Nc3cc(CC(=O)Nc4cccc(F)c4)[nH]n3)ncnc2c1)CCOP(=O)(O)O [barasertib]
In short: as §1

Measured: log2 fold change

SESN2 (UniProt P58004)
UniProt P58004, sequence (P58004 whole entry, looked up): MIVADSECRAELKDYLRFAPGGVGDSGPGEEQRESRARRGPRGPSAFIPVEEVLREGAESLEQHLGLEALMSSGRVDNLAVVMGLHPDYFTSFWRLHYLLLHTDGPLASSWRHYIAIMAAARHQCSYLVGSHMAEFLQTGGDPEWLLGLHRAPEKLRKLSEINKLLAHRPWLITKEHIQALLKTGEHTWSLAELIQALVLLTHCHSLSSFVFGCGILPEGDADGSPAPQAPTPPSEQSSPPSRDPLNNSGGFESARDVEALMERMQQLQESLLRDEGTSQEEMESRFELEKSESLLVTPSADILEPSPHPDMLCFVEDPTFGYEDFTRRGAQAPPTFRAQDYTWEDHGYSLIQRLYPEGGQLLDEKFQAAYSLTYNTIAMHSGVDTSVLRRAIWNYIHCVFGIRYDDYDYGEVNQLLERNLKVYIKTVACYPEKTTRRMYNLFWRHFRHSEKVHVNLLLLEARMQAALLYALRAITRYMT
inactive: IRAK-1-4 Inhibitor I -0.143 | ibrutinib 0.034 | [1] 0 | ralimetinib 0.21 | [2] -0.049 | [3] -0.407 | [4] 0.055 | pinometostat 0.081 | [5] 0.041 | [6] -0.017 | [7] 0.166 | [8] -0.069 | [9] -0.017 | [10] -0.031 | Nexturastat A 0.094 | vemurafenib 0.194 | [11] 0.186 | [12] 0.19 | givinostat 0.046 | barasertib 0.119

RAVER1 (UniProt E9PAU2)
inactive: IRAK-1-4 Inhibitor I -0.062 | ibrutinib 0.033 | [1] -0.308 | ralimetinib 0.082 | [2] -0.263 | [3] -0.409 | [4] -0.042 | pinometostat 0.052 | [5] 0.016 | [6] -0.694 | [7] 0.144 | [8] -0.075 | [9] -0.025 | [10] 0.144 | Nexturastat A -0.046 | vemurafenib -0.1 | [11] 0.067 | [12] 0.293 | givinostat 0.131 | barasertib 0.099

SART3, A0A499FI31
active: [3] -0.379 | [6] -0.377
inactive: IRAK-1-4 Inhibitor I -0.021 | ibrutinib -0.017 | [1] 0.062 | ralimetinib 0.002 | [2] -0.033 | [4] -0.051 | pinometostat -0.025 | [5] 0.021 | [7] 0.015 | [8] -0.05 | [9] -0.014 | [10] 0.04 | Nexturastat A -0.043 | vemurafenib 0.023 | [11] 0.072 | [12] -0.013 | givinostat 0.012 | barasertib 0.022

SDHC (UniProt Q99643)
UniProt Q99643, sequence (Q99643 whole entry, looked up): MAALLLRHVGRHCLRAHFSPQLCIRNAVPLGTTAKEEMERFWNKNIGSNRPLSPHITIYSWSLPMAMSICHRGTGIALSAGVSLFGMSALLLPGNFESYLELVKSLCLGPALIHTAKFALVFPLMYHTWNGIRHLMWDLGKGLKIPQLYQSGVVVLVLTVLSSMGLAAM
inactive: IRAK-1-4 Inhibitor I 0.095 | ibrutinib 0.004 | [1] 0.025 | ralimetinib -0.055 | [2] -0.185 | [3] 0.012 | [4] -0.286 | pinometostat -0.086 | [5] 0.193 | [6] 0.108 | [7] 0.01 | [8] 0.023 | [9] -0.041 | [10] 0.023 | Nexturastat A -0.217 | vemurafenib 0.128 | [11] 0.038 | [12] -0.122 | givinostat -0.108 | barasertib -0.04

REEP4 (UniProt Q9H6H4)
UniProt Q9H6H4, sequence (Q9H6H4 whole entry, looked up): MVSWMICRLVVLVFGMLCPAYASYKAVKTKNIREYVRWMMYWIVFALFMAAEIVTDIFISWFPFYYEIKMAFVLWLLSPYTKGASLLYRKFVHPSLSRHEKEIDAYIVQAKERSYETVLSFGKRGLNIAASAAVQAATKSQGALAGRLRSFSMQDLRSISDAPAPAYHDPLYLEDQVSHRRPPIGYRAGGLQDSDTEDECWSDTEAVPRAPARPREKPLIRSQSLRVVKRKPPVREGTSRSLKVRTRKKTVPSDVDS
inactive: IRAK-1-4 Inhibitor I 0.005 | ibrutinib -0.003 | [1] -0.198 | ralimetinib 0.164 | [2] -0.049 | [3] -0.157 | [4] 0.041 | pinometostat 0.13 | [5] 0.04 | [6] 0.036 | [7] 0.08 | [8] 0.001 | [9] 0.047 | [10] -0.043 | Nexturastat A 0.107 | vemurafenib 0.008 | [11] 0.126 | [12] 0.019 | givinostat 0.011 | barasertib 0.002

RPS15 (UniProt P62841)
active: [6] -0.574
inactive: IRAK-1-4 Inhibitor I -0.114 | ibrutinib 0.11 | [1] -0.042 | ralimetinib 0.076 | [2] 0.103 | [3] -0.043 | [4] 0.11 | pinometostat 0.088 | [5] 0.071 | [7] -0.014 | [8] 0.038 | [9] -0.146 | [10] 0.005 | Nexturastat A 0.285 | vemurafenib -0.117 | [11] -0.175 | [12] 0.1 | givinostat -0.041 | barasertib -0.125

SIDT2 isoform 2 (UniProt Q8NBJ9)
UniProt Q8NBJ9, sequence (Q8NBJ9 whole entry, looked up): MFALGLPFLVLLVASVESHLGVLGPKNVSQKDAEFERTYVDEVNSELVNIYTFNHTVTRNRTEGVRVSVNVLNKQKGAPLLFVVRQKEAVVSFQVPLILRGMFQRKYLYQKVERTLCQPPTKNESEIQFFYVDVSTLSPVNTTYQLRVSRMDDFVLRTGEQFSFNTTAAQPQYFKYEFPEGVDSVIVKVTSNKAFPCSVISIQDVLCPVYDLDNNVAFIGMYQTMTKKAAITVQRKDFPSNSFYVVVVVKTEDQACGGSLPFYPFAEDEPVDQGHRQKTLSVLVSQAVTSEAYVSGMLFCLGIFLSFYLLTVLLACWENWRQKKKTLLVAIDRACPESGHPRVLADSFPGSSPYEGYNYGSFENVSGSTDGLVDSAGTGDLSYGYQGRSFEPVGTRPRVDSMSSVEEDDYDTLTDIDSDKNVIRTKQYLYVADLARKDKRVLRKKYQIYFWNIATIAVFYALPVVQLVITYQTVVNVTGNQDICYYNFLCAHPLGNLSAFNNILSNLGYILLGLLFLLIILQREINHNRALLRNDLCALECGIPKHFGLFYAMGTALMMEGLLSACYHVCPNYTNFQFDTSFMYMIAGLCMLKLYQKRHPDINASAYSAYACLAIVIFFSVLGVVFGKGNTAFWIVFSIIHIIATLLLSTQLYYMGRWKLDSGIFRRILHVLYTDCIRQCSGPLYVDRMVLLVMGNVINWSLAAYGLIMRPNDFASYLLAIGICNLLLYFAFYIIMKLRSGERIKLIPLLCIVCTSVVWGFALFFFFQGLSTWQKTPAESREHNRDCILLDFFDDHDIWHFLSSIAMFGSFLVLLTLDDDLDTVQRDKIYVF
inactive: IRAK-1-4 Inhibitor I -0.017 | ibrutinib 0.123 | [1] -0.039 | ralimetinib -0.143 | [2] -0.021 | [4] 0 | pinometostat 0.271 | [5] 0.009 | [6] 0.005 | [7] -0.021 | [8] 0.019 | [9] -0.025 | Nexturastat A 0.042 | vemurafenib 0.019 | [11] -0.033 | [12] 0.017 | givinostat 0.038 | barasertib -0.148
active: [3] -0.353 | [10] -0.367

RBM33 (UniProt Q96EV2)
UniProt Q96EV2, sequence (Q96EV2 whole entry, looked up): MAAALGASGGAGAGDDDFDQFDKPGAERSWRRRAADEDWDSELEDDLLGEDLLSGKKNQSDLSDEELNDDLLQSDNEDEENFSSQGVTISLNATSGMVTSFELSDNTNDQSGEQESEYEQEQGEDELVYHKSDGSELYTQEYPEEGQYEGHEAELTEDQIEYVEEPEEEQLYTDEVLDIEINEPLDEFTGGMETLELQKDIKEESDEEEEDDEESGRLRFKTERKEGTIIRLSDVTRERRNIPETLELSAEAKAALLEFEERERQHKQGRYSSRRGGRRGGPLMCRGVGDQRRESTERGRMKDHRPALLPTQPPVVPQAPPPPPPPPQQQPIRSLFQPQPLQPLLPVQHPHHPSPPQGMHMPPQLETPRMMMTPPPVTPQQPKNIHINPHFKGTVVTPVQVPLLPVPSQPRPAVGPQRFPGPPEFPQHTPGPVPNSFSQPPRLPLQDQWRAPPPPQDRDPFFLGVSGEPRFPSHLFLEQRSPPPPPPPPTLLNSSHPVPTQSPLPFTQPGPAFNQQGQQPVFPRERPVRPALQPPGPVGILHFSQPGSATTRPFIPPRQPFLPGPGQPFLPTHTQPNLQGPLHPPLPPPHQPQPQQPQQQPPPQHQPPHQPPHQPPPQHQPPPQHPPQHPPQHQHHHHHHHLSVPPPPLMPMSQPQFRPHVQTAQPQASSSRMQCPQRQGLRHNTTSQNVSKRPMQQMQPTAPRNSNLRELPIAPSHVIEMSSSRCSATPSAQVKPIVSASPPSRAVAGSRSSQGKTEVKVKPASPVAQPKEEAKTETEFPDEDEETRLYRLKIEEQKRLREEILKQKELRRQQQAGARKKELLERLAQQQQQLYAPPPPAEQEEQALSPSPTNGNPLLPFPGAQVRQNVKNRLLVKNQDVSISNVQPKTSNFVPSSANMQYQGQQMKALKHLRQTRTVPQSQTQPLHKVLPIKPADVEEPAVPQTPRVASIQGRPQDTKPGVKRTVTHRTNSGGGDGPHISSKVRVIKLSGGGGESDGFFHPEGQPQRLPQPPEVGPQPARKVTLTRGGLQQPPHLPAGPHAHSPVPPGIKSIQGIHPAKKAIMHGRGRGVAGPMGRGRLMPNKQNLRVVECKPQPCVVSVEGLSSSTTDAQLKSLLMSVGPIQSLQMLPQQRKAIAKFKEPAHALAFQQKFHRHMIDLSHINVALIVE
inactive: IRAK-1-4 Inhibitor I -0.058 | ibrutinib 0.024 | [1] -0.063 | ralimetinib 0.014 | [2] 0.046 | [3] -0.018 | [4] -0.01 | pinometostat -0.01 | [5] 0.001 | [7] -0.024 | [8] -0.001 | [9] -0.014 | [10] 0.014 | Nexturastat A 0.021 | vemurafenib -0.019 | [11] 0.022 | [12] 0.022 | givinostat 0.077 | barasertib 0.037
active: [6] -0.282
